About 83,000 compounds went through this panel and 20% of them were active in at least one assay; those are over-represented in the sample as a whole.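 Cell lines were cultured in 96-well plates, exposed to a single compound concentration, and assessed for percent growth 48 hours later.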 Values without a mark were called inactive. Active and inactive are the calls of the source. Rule for the calls: active = growth percent below 10; inactive = the rest.
Tests used:
Test in all cases: NCI-60 one-dose screen, 48 h (100 = growth as untreated, 0 = no growth, -100 = all killed)
Conditions in all cases: 10 µM unless noted
SK-MEL-2 melanoma = test system: SK-MEL-2 melanoma
EKVX NSCLC = test system: EKVX NSCLC
SN12C renal = test system: SN12C renal
UO-31 renal = test system: UO-31 renal
TK-10 renal = test system: TK-10 renal
ACHN renal = test system: ACHN renal
CAKI-1 renal = test system: CAKI-1 renal
A498 renal = test system: A498 renal
CCRF-CEM leukemia = test system: CCRF-CEM leukemia
MOLT-4 leukemia = test system: MOLT-4 leukemia
SR leukemia = test system: SR leukemia
RPMI-8226 leukemia = test system: RPMI-8226 leukemia
OVCAR-8 ovarian = test system: OVCAR-8 ovarian
OVCAR-5 ovarian = test system: OVCAR-5 ovarian
OVCAR-4 ovarian = test system: OVCAR-4 ovarian
SK-OV-3 ovarian = test system: SK-OV-3 ovarian
OVCAR-3 ovarian = test system: OVCAR-3 ovarian
HS 578T breast = test system: HS 578T breast
NCI/ADR-RES ovarian = test system: NCI/ADR-RES ovarian
IGROV1 ovarian = test system: IGROV1 ovarian

| Structure (SMILES) | growth (SK-MEL-2 melanoma) | growth (EKVX NSCLC) | growth (SN12C renal) | growth (UO-31 renal) | growth (TK-10 renal) | growth (ACHN renal) | growth (CAKI-1 renal) | growth (A498 renal) | growth (CCRF-CEM leukemia) | growth (MOLT-4 leukemia) | growth (SR leukemia) | growth (RPMI-8226 leukemia) | growth (OVCAR-8 ovarian) | growth (OVCAR-5 ovarian) | growth (OVCAR-4 ovarian) | growth (SK-OV-3 ovarian) | growth (OVCAR-3 ovarian) | growth (HS 578T breast) | growth (NCI/ADR-RES ovarian) | growth (IGROV1 ovarian) [%] |
| --- | --- | --- | --- | --- | --- | --- | --- | --- | --- | --- | --- | --- | --- | --- | --- | --- | --- | --- | --- | --- |
| NC(=O)c1c(NC(=O)c2cccc(C(F)(F)F)c2)sc2c1CCC(=O)C2 | -18.5% (active) | 9.15% (active) | 3.64% (active) | -95.9% (active) | 5.23% (active) | -93.4% (active) | -55% (active) | 53.2% | 0.959% (active) | -18.1% (active) | -13.2% (active) | -22.5% (active) | 13.6% | 12.8% | -92.2% (active) | 1.42% (active) | -37.6% (active) | 9.53% (active) | -2.23% (active) | – |
| COc1cccc(-c2cc(-c3cccc(Cl)c3)c(C#N)c(=O)[nH]2)c1 | 60.8% | 90.4% | 85.2% | 71.5% | 95.9% | 94.2% | 64.9% | 45.8% | 28.2% | 64.8% | 45.5% | 64.3% | 89.6% | 96.7% | 73% | 81% | 51% | 49.3% | 69.2% | – |
| O=C(Nc1ccccc1[N+](=O)[O-])c1ccc(Cl)c(Cl)c1 | 95.6% | 85.3% | 94.7% | 71.1% | 124% | 94.7% | 92.8% | 58.7% | 106% | 96.7% | 92.3% | 90.1% | 95.5% | 111% | 81.4% | 94.9% | 97% | – | 87.2% | 87.2 |
| C[C@]1(O)CC(=O)[C@]2(O)C3=C(C=C[C@]2(O)C1)C(=O)c1c(O)cccc1C3=O | 89.7% | 73.8% | 3.18% (active) | -96.6% (active) | -82.8% (active) | -100% (active) | -59.8% (active) | 117% | 0.446% (active) | -12.8% (active) | 10.5% | -0.202% (active) | -12.6% (active) | 38.8% | -97.9% (active) | 98.8% | -32.8% (active) | – | 47.2% | 27.1 |
| CCN(CC)Cc1cc(Nc2ccnc3cc(Cl)ccc23)ccc1O | 111% | 68.5% | 81.9% | 87.1% | 108% | 100% | 88.3% | 95.7% | 88.8% | 100% | 82.7% | 93.3% | 100% | 97.7% | 94.4% | 116% | 88.5% | – | 93.9% | 88.4 |
| COc1cc(C2C(C(=O)OCc3ccccc3)=C(C)NC(C)=C2C(=O)OCc2ccccc2)cc(OC)c1OC | -6.43% (active) | 31.5% | 29.1% | 18.5% | 34.8% | 16.2% | 26.2% | 36.8% | 11.3% | -9.95% (active) | 4.89% (active) | -0.546% (active) | 34% | 68.5% | 37.6% | 27.5% | 35.7% | – | 26.1% | 38.7 |
| O=C(Oc1ccc(CCl)cc1)c1ccccc1 | -71.4% (active) | -100% (active) | -84.8% (active) | -92.6% (active) | -96.3% (active) | -92.1% (active) | -96.3% (active) | -87.4% (active) | -48.6% (active) | -49.7% (active) | -43.7% (active) | -50.2% (active) | -84.5% (active) | -85.2% (active) | -83.1% (active) | -100% (active) | -97.3% (active) | -13.4% (active) | -63.7% (active) | – |
| COc1ccc(C(=O)/C=C/c2ccc(Cl)cc2)cc1S(=O)(=O)Nc1c(N)nc(SC)[nH]c1=O | 95.8% | 85.2% | 16.8% | 51.6% | 79.6% | 82.1% | 68.5% | 80.9% | 9.03% (active) | 59.8% | 9.2% (active) | 10% | 10.8% | 86.3% | 66.7% | 97.4% | 10.1% | – | 97.5% | 40.1 |

Reference: PubChem BioAssay (NCI)
